A short description of assay [1]: NCI Yeast Anticancer Drug Screen. Data for the rad50 strain (AID 155).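 Note: 0% = growth of vehicle-only cultures of the same strain.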 The conditions noted are these: S. cerevisiae rad50 strain growth inhibition, stronger effect = higher value. The procedure, abridged: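 A DNA repair-deficient yeast mutant serves as the test organism; compound-induced growth inhibition is calculated against vehicle-treated cells.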
Assay [2] is described as follows: NCI Yeast Anticancer Drug Screen. Data for the mec2-1 strain (AID 157). To be noted: S. cerevisiae mec2-1 strain, stronger effect = higher value. The procedure, abridged: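 Using mec2-1 yeast: add compound, measure growth, express inhibition versus vehicle-treated cultures.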
A short description of assay [3]: NCI Yeast Anticancer Drug Screen. Data for the sgs1 mgt1 strain (AID 161).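 Note: 0% = growth of cultures given vehicle only.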 The conditions noted are these: S. cerevisiae sgs1 mgt1 strain, stronger effect = higher value. The procedure, abridged: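 This yeast growth screen uses a strain with defined DNA-repair lesions; compound-treated growth is compared with vehicle-treated growth.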
Assay [4] is described as follows: NCI Yeast Anticancer Drug Screen. Data for the cln2 rad14 strain (AID 165).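 Note: 0% = growth equal to vehicle treated cultures.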 The conditions noted are these: S. cerevisiae cln2 rad14 strain, stronger effect = higher value. A digest of the protocol: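 Yeast strain cln2 rad14, bearing defects in cell cycle control and DNA repair, serves as the test system; values reflect growth inhibition compared with vehicle.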
Assay [5] is described as follows: NCI Yeast Anticancer Drug Screen. Data for the bub3 strain (AID 167). The conditions noted are these: S. cerevisiae bub3 mutant strain, stronger effect = higher value. A digest of the protocol: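 Inhibition values come from growth of compound-treated mutant yeast normalised to vehicle-treated controls.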
Assay [6] can be described thus: NCI Yeast Anticancer Drug Screen. Data for the mlh1 rad18 strain (AID 175). The conditions noted are these: S. cerevisiae mlh1 rad18 strain growth inhibition, stronger effect = higher value. The procedure, abridged:
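Steps: expose repair-defective yeast to compound; measure growth; express inhibition against vehicle-treated controls.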

Where [7] appears, read: at 5.0 µM (retest, dose inferred, filed as 0.5).
The mark [8] stands for this setting: at 50.0 µM (retest, dose inferred, filed as 5.0).

In PubChem BioAssay (NCI) one finds growth inhibition data, which are given here for 10 compounds.

This is part of a sample that, as a whole, favours compounds with a hit. Of some 79,000 tested, about 15% had one in any assay. Unmarked numbers belong to inactive results. Calls of active or inactive are those of the source. Cut-off read from the data, not from the text of the source: active = growth inhibition above about 70%; inactive = the rest. Where a SMILES comes first, the peptide text is derived from it. The star is where a group is joined. Cbz = O=C(OCc1ccccc1)*; CH2Cl = ClC*

In the case of `CCN(CC)CCCCNc1ccc(Cl)cc1`, the growth inhibition was -2% in assay [1] (setting [7]); 12% in assay [1] (setting [8]); 38.2% in assay [1] (at 50.0 µM); 1% in assay [2] (setting [7]); -2% in assay [2] (setting [8]); 39.1% in assay [2] (at 50.0 µM). In addition, the growth inhibition in assay [3] (setting [7]) is -2%; in assay [3] (setting [8]), 18%; in assay [3] (at 50.0 µM), 53.9%; in assay [4] (setting [7]) it was 2%; in assay [4] (setting [8]), -3%; in assay [4] (at 50.0 µM), -9.2%. Moreover, the growth inhibition is -1% in assay [5] (setting [7]); 10% in assay [5] (setting [8]); 44.5% in assay [5] (at 50.0 µM); -7% in assay [6] (setting [7]); 8% in assay [6] (setting [8]); 71.6% (active) in assay [6] (at 50.0 µM).

Consider `O=C(NCCN1CCCC1)c1cn2c(ccc3sc4ccccc4c(=O)c32)n1`, for which the growth inhibition in assay [1] (setting [7]) is 29%; in assay [1] (setting [8]), 89% (active); in assay [1] (at 50.0 µM), 66%; in assay [2] (setting [7]), 21%; in assay [2] (setting [8]), 71% (active); in assay [2] (at 50.0 µM), 49.6%. Further, the growth inhibition in assay [3] (setting [7]) was 19%; in assay [3] (setting [8]), 77% (active); in assay [3] (at 50.0 µM), 46%; in assay [4] (setting [7]), 19%; in assay [4] (setting [8]) it was 54%; in assay [4] (at 50.0 µM) it was 37.2%. The growth inhibition in assay [5] (setting [7]) was 20%; in assay [5] (setting [8]), 76% (active); in assay [5] (at 50.0 µM), 25.9%; in assay [6] (setting [7]), 26%; in assay [6] (setting [8]) it was 81% (active); in assay [6] (at 50.0 µM) it was 20.4%.

As to `CCOC(=O)C1=C(c2ccccc2)SC(c2ccccc2)N(C(C)C)C1=O` (stereo not given), the growth inhibition in assay [1] (setting [7]) was 8%; in assay [1] (setting [8]), 67%; in assay [1] (at 50.0 µM) it was 90.3% (active); in assay [2] (setting [7]) it was 13%; in assay [2] (setting [8]), 51%; in assay [2] (at 50.0 µM), 88% (active). The growth inhibition is 15% in assay [3] (setting [7]); 81% (active) in assay [3] (setting [8]); 94.5% (active) in assay [3] (at 50.0 µM); 12% in assay [4] (setting [7]); 63% in assay [4] (setting [8]); 83.6% (active) in assay [4] (at 50.0 µM). In addition, the growth inhibition in assay [5] (setting [7]) is 4%; in assay [5] (setting [8]) it was 68%; in assay [5] (at 50.0 µM), 87.7% (active); in assay [6] (setting [7]), 9%; in assay [6] (setting [8]) it was 76% (active); in assay [6] (at 50.0 µM) it was 88.1% (active).

As to `CN1CCCCC1c1cc2c3ccccc3ccn2c1-c1ccccc1` (stereo not given), the growth inhibition is 71% (active) in assay [1] (setting [7]); 95% (active) in assay [1] (setting [8]); 96.5% (active) in assay [1] (at 50.0 µM); 62% in assay [2] (setting [7]); 99% (active) in assay [2] (setting [8]); 98.3% (active) in assay [2] (at 50.0 µM). For the same compound, the growth inhibition in assay [3] (setting [7]) is 75% (active); in assay [3] (setting [8]) it was 94% (active); in assay [3] (at 50.0 µM), 98.7% (active); in assay [4] (setting [7]), -7%; in assay [4] (setting [8]), 92% (active); in assay [4] (at 50.0 µM) it was 94.8% (active). The growth inhibition in assay [5] (setting [7]) was 9%; in assay [5] (setting [8]) it was 96% (active); in assay [5] (at 50.0 µM) it was 98.4% (active); in assay [6] (setting [7]), 69%; in assay [6] (setting [8]), 92% (active); in assay [6] (at 50.0 µM), 98.5% (active).

With `CN(C)c1ccc(/C=C(/C#N)c2ccc(Cl)cc2)cc1`, the growth inhibition was -16% in assay [1] (setting [7]); -18% in assay [1] (setting [8]); 3.45% in assay [1] (at 50.0 µM); 0% in assay [2] (setting [7]); 8% in assay [2] (setting [8]); 13.2% in assay [2] (at 50.0 µM). Further, the growth inhibition in assay [3] (setting [7]) was 3%; in assay [3] (setting [8]), 15%; in assay [3] (at 50.0 µM), -10.3%; in assay [4] (setting [7]), 27%; in assay [4] (setting [8]) it was -6%; in assay [4] (at 50.0 µM) it was 64.4%. Further, the growth inhibition in assay [5] (setting [7]) was 6%; in assay [5] (setting [8]), -25%; in assay [5] (at 50.0 µM), 7%; in assay [6] (setting [7]), -17%; in assay [6] (setting [8]), -18%; in assay [6] (at 50.0 µM) it was 5.5%.

With `CC(C)CC(NC(=O)OCc1ccccc1)C(=O)NC(Cc1ccccc1)C(=O)CCl` (stereo not drawn) (Cbz-Leu-Phe-CH2Cl; configuration not given here), the growth inhibition in assay [1] (setting [7]) is 43%; in assay [1] (setting [8]), 62%; in assay [1] (at 50.0 µM) it was 28.9%; in assay [2] (setting [7]), 48%; in assay [2] (setting [8]), 86% (active); in assay [2] (at 50.0 µM) it was 58.5%. Besides, the growth inhibition in assay [3] (setting [7]) is 27%; in assay [3] (setting [8]), 46%; in assay [3] (at 50.0 µM) it was 53.8%; in assay [4] (setting [7]) it was 16%; in assay [4] (setting [8]) it was 52%; in assay [4] (at 50.0 µM) it was -8.15%. Moreover, the growth inhibition in assay [5] (setting [7]) is 51%; in assay [5] (setting [8]), 77% (active); in assay [5] (at 50.0 µM), 87.5% (active); in assay [6] (setting [7]), 46%; in assay [6] (setting [8]) it was 74% (active); in assay [6] (at 50.0 µM) it was 54.9%.

As to `CC1=C2CCC3C(CCC4(C)C(C(C)CCCC(C)C)CCC34)C2(C)CCC1=O` (stereo not given), the growth inhibition in assay [1] (setting [7]) was -11%; in assay [1] (setting [8]), -2%; in assay [1] (at 50.0 µM), 41%; in assay [2] (setting [7]), 1%; in assay [2] (setting [8]), -2%; in assay [2] (at 50.0 µM) it was 4.25%. Besides, the growth inhibition was 4% in assay [3] (setting [7]); -1% in assay [3] (setting [8]); 16.4% in assay [3] (at 50.0 µM); 6% in assay [4] (setting [7]); 3% in assay [4] (setting [8]); 18.4% in assay [4] (at 50.0 µM). The growth inhibition is 1% in assay [5] (setting [7]); 5% in assay [5] (setting [8]); 4.1% in assay [5] (at 50.0 µM); 17% in assay [6] (setting [7]); 9% in assay [6] (setting [8]); 10.9% in assay [6] (at 50.0 µM).

Regarding `CCN(CC)CCNc1ccc2nnn3c4ccccc4c(=O)c1c23`, the growth inhibition in assay [1] (setting [7]) is -2%; in assay [1] (setting [8]), 63%; in assay [1] (at 50.0 µM), 30.8%; in assay [2] (setting [7]), -31%; in assay [2] (setting [8]) it was 21%; in assay [2] (at 50.0 µM), 17.7%. In addition, the growth inhibition in assay [3] (setting [7]) is 0%; in assay [3] (setting [8]), -4%; in assay [3] (at 50.0 µM), 9.3%; in assay [4] (setting [7]) it was -1%; in assay [4] (setting [8]), 39%; in assay [4] (at 50.0 µM), 21.1%. Also, the growth inhibition in assay [5] (setting [7]) is -10%; in assay [5] (setting [8]) it was 19%; in assay [5] (at 50.0 µM) it was 10.2%; in assay [6] (setting [7]) it was -1%; in assay [6] (setting [8]) it was -3%; in assay [6] (at 50.0 µM), 81.2% (active).

`COc1ccc(/C=C2\N=C(c3ccco3)OC2=O)cc1Br`: the growth inhibition in assay [1] (setting [7]) is 16%; in assay [1] (setting [8]), 2%; in assay [1] (at 50.0 µM), -4.8%; in assay [2] (setting [7]), -17%; in assay [2] (setting [8]), -4%; in assay [2] (at 50.0 µM), 5.85%. In addition, the growth inhibition is -1% in assay [3] (setting [7]); 12% in assay [3] (setting [8]); 11% in assay [3] (at 50.0 µM); 30% in assay [4] (setting [7]); 22% in assay [4] (setting [8]); 4.8% in assay [4] (at 50.0 µM). The growth inhibition in assay [5] (setting [7]) was 5%; in assay [5] (setting [8]) it was 13%; in assay [5] (at 50.0 µM), 27.1%; in assay [6] (setting [7]) it was -7%; in assay [6] (setting [8]) it was -32%; in assay [6] (at 50.0 µM), 5.65%.

For the compound `Clc1ccc2ns[s+]c2c1`, the growth inhibition is 8% in assay [1] (setting [7]); 78% (active) in assay [1] (setting [8]); 73.7% (active) in assay [1] (at 50.0 µM); 13% in assay [2] (setting [7]); 93% (active) in assay [2] (setting [8]); 48.1% in assay [2] (at 50.0 µM). Further, the growth inhibition was 12% in assay [3] (setting [7]); 86% (active) in assay [3] (setting [8]); 80.6% (active) in assay [3] (at 50.0 µM); 21% in assay [4] (setting [7]); 49% in assay [4] (setting [8]); 47.8% in assay [4] (at 50.0 µM). Further, the growth inhibition was 26% in assay [5] (setting [7]); 96% (active) in assay [5] (setting [8]); 72.3% (active) in assay [5] (at 50.0 µM); 17% in assay [6] (setting [7]); 85% (active) in assay [6] (setting [8]); -27.7% in assay [6] (at 50.0 µM).
